The panel holds about 83,000 compounds, 20% with a hit somewhere; the sample as a whole holds those more often.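 Each cell line was grown in a 96-well plate and treated with one concentration of compound for 48 hours. Values below 10 were considered active.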 A number with no mark means an inactive call. Active and inactive are the calls of the source.
The compounds below were run on NCI-H23 lung (assay: NCI-60 one-dose screen, 48 h (100 = growth as untreated, 0 = no growth, -100 = all killed)). Conditions: 10 µM unless noted.

| SMILES | growth |
| --- | --- |
| O=C1C(Cl)=C(NCCN2CCOCC2)C(=O)c2ncccc21 | -41.8% (active) |
| O=C(Nc1ccc(F)cc1)Nc1ccccc1CNc1nc(Nc2ccc(OCCN3CCCC3)cc2)ncc1Cl | 60.8% |
| C[C@H]1[C@H](C)CC[C@]2(C(=O)O)CC[C@]3(C)C(=CC[C@@H]4[C@@]5(C)C[C@@H](Cc6cn([C@@H]7O[C@H](CO)[C@@H](O)[C@H](O)[C@H]7O)nn6)[C@H](O)C(C)(C)[C@@H]5CC[C@]43C)[C@H]12 | 97.7% |
| COC(=O)c1ccc2c(c1)c1c(C)c3ccncc3c(C)c1n2C | 24.1% |
| COc1cc(C(=O)c2c(-c3ccccc3)oc3c(OC)cccc23)cc(OC)c1O | 34% |
| C=C1C(=O)O[C@H]2[C@H]1CC/C(CNC(=O)c1cc3ccccc3[nH]1)=C\CC[C@@]1(C)O[C@@H]21 | -42.3% (active) |
| O=P(O)(O)OCC1OC(n2cnc3c(NCc4ccccc4)ncnc32)C(O)C1O (stereo unspecified) | 17.8% |
| CCN(CC)CCCNCc1cc(-c2ccccc2)nc2cc(Cl)ccc12 | 68.6% |
| COc1cc2nc(Nc3cccc(F)c3)nc(Nc3cc(C)[nH]n3)c2cc1OC | -71.2% [20 µM] (active) |
| CCC/C(=N\NC(N)=O)C(OC)OC | 99.9% |
| O=C1c2cc3c(cc2-c2c1c1ccc(Cl)cc1c(=O)n2C[C@H](O)CO)OCO3 | -11.4% (active) |
| CCSC1=CC(=O)c2ccccc2C1=O | 85.9% |
| COc1cc(-c2nc3occn3c2-c2ccnc(NCCCNS(=O)(=O)c3ccccc3)n2)ccc1F | 45.6% |
| COC1=CC(c2ccc[nH]2)=N/C1=C\c1[nH]c(C)c(CC(=O)OCc2ccccc2)c1C | 6.16% (active) |
| O=C(CSc1nnc2sc(Nc3cccc(Cl)c3)nn12)c1ccc(F)cc1 | 80.3% |
| COc1ccc(C2=Nc3c(N)ncnc3NC(c3cccc(Nc4ccnc5cc(C(F)(F)F)ccc45)c3)C2)cc1 (stereo unspecified) | 70.1% |
| Nc1c(C(=O)Nc2cccc3ncccc23)sc2nc3c(cc12)C(=O)CCC3 | 53.8% |
| C#CCn1cnc2c(Nc3cccc(NC(=O)CCl)c3)ncnc21 | 38.1% |
| COc1cc2oc(-c3cccc(NC(=O)c4ccc5c(c4)OCO5)c3)cc(=O)c2c(OC)c1OC | 52.9% |
| CCOC(=O)CSc1nc2sc3c(c2c(=O)n1-c1ccc([N+](=O)[O-])cc1)CCCCC3 | 74.5% |
| Cn1cc(-c2nn3cc(-c4ccccc4)nc3s2)c2ccccc21 | 79.2% |
| C=C1C(=O)O[C@H]2[C@H]1CC/C(COC(=O)NCCCCCCCCNC(=O)OC/C1=C/CC[C@@]3(C)O[C@H]3[C@H]3OC(=O)C(=C)[C@@H]3CC1)=C\CC[C@@]1(C)O[C@@H]21 | -53.6% (active) |
| Oc1c(I)cc(-c2nc3ccccc3s2)cc1CN(Cc1ccccn1)Cc1ccccn1 | 18.3% |
| Cc1ncc(C(=O)Nc2ccc(CN3CCN(C)CC3)c(C(F)(F)F)c2)cc1C#Cc1cnc(N)c2ccncc12 | -65% (active) |
| O=C1/C(=C/c2ccc(C(F)(F)F)cc2)COc2ccc(O)c(O)c21 | 38% |
| O=C1N[C@@H]2[C@@H](O)[C@@H](O)[C@H](O)C[C@H]2c2cc3c(c(O)c21)OCCO3 | -40.9% (active) |

The compounds below were run on NCI-H226 lung in the same assay as above. Conditions: 10 µM unless noted.

| SMILES | growth |
| --- | --- |
| CCCCCSB(SCCCCC)c1ccccc1 | 102% |
| c1ccc(CNc2ccc3nc(CCC4CCCCC4)[nH]c3c2)cc1 | 71.4% |
| S=c1ssnc1-c1cccs1 | 96.1% |
| O=C(/C=C/c1ccc(Br)cc1)c1ccc(-n2cc(CN3CCN(c4cc5c(cc4F)c(=O)c(C(=O)O)cn5C4CC4)CC3)nn2)cc1 | 84.5% |
| COc1ccc(Cc2cnc(NC(=O)c3sc4ccccc4c3Cl)s2)cc1 | 49.7% |
| N#C/C(=C\c1ccc(Cl)cc1Cl)C(=O)Nc1ncc(Cc2ccc(Cl)c(Cl)c2)s1 | 93.4% |
| N#Cc1c(-c2cccc([N+](=O)[O-])c2)cc(-c2ccc(Nc3nc(Nc4ccc(F)cc4)nc(Nc4ccc(F)cc4)n3)cc2)nc1N | 123% |
| O=C(CCCCCCN1CC(=O)N2[C@@H](c3ccc(Cl)cc3)c3[nH]c4ccccc4c3C[C@H]2C1=O)NO | 90.2% |
| CCCCCCCCn1ccc2cc(NC(=O)Cn3cc(CN4CCC(C)CC4)nn3)ccc21 | 69.9% |
| CCCC(O)Cn1ncc(C(=O)OCC)c1NC(=O)NCc1cccc(F)c1 (stereo unspecified) | 112% |
| COc1cc2c3c(c1O)-c1ccccc1[C@@H]1OC(=O)N(CC2)[C@H]31 | 96.7% |
| C/C(=C(/c1ccc(Cl)cc1)c1ccc(OCCCN(C)C)cc1)c1ccc(Cl)cc1 | 108% |
| Cc1cc(C(=O)Nc2cc(Nc3ncccc3-c3ncnc4nc[nH]c34)ccc2F)cc(C(F)(F)F)c1 | 39.9% |
| CCOC(=O)NN1CC(O)=C(c2nc(-c3ccc(Br)cc3)cs2)C1=N | 105% |
| O=C1C(Cl)=C(NCCN2CCOCC2)C(=O)c2ncccc21 | -37.8% (active) |
| O=C(Nc1ccc(F)cc1)Nc1ccccc1CNc1nc(Nc2ccc(OCCN3CCCC3)cc2)ncc1Cl | 99.1% |
| C[C@H]1[C@H](C)CC[C@]2(C(=O)O)CC[C@]3(C)C(=CC[C@@H]4[C@@]5(C)C[C@@H](Cc6cn([C@@H]7O[C@H](CO)[C@@H](O)[C@H](O)[C@H]7O)nn6)[C@H](O)C(C)(C)[C@@H]5CC[C@]43C)[C@H]12 | 94.3% |
| COC(=O)c1ccc2c(c1)c1c(C)c3ccncc3c(C)c1n2C | 25% |
| COc1cc(C(=O)c2c(-c3ccccc3)oc3c(OC)cccc23)cc(OC)c1O | -0.617% (active) |
| C=C1C(=O)O[C@H]2[C@H]1CC/C(CNC(=O)c1cc3ccccc3[nH]1)=C\CC[C@@]1(C)O[C@@H]21 | -42.9% (active) |

| SMILES | growth |
| --- | --- |
| O=P(O)(O)OCC1OC(n2cnc3c(NCc4ccccc4)ncnc32)C(O)C1O (stereo unspecified) | 21.1% |
| CCN(CC)CCCNCc1cc(-c2ccccc2)nc2cc(Cl)ccc12 | 140% |
| COc1cc2nc(Nc3cccc(F)c3)nc(Nc3cc(C)[nH]n3)c2cc1OC | -49.4% [20 µM] (active) |
| CCC/C(=N\NC(N)=O)C(OC)OC | 108% |
| O=C1c2cc3c(cc2-c2c1c1ccc(Cl)cc1c(=O)n2C[C@H](O)CO)OCO3 | -77.7% (active) |
| CCSC1=CC(=O)c2ccccc2C1=O | 88.4% |
| COc1cc(-c2nc3occn3c2-c2ccnc(NCCCNS(=O)(=O)c3ccccc3)n2)ccc1F | 18.4% |
| COC1=CC(c2ccc[nH]2)=N/C1=C\c1[nH]c(C)c(CC(=O)OCc2ccccc2)c1C | 10.5% |
| O=C(CSc1nnc2sc(Nc3cccc(Cl)c3)nn12)c1ccc(F)cc1 | 95.9% |
| COc1ccc(C2=Nc3c(N)ncnc3NC(c3cccc(Nc4ccnc5cc(C(F)(F)F)ccc45)c3)C2)cc1 (stereo unspecified) | 64.2% |
| Nc1c(C(=O)Nc2cccc3ncccc23)sc2nc3c(cc12)C(=O)CCC3 | 62.2% |
| C#CCn1cnc2c(Nc3cccc(NC(=O)CCl)c3)ncnc21 | 51.4% |
| COc1cc2oc(-c3cccc(NC(=O)c4ccc5c(c4)OCO5)c3)cc(=O)c2c(OC)c1OC | 65.7% |
| CCOC(=O)CSc1nc2sc3c(c2c(=O)n1-c1ccc([N+](=O)[O-])cc1)CCCCC3 | 98.8% |
| Cn1cc(-c2nn3cc(-c4ccccc4)nc3s2)c2ccccc21 | 69.5% |
| C=C1C(=O)O[C@H]2[C@H]1CC/C(COC(=O)NCCCCCCCCNC(=O)OC/C1=C/CC[C@@]3(C)O[C@H]3[C@H]3OC(=O)C(=C)[C@@H]3CC1)=C\CC[C@@]1(C)O[C@@H]21 | -84.2% (active) |
| Oc1c(I)cc(-c2nc3ccccc3s2)cc1CN(Cc1ccccn1)Cc1ccccn1 | 10.5% |
| Cc1ncc(C(=O)Nc2ccc(CN3CCN(C)CC3)c(C(F)(F)F)c2)cc1C#Cc1cnc(N)c2ccncc12 | -5.01% (active) |
| O=C1/C(=C/c2ccc(C(F)(F)F)cc2)COc2ccc(O)c(O)c21 | 81.1% |
| O=C1N[C@@H]2[C@@H](O)[C@@H](O)[C@H](O)C[C@H]2c2cc3c(c(O)c21)OCCO3 | -11.3% (active) |
